The text below walks through data of PubChem BioAssay (NCI).

This is part of a sample that, as a whole, favours compounds with a hit. Of some 83,000 tested, about 20% had one in any assay.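 96-well plates, one dose, 48 hours. Percent growth reported; active if below 10.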 Unmarked numbers belong to inactive results. The source made the active and inactive calls.

Common to all, as to assay: NCI-60 one-dose screen, 48 h (100 = growth as untreated, 0 = no growth, -100 = all killed)
Conditions in all cases: 10 µM unless noted

Assay [1] concerns T-47D breast.
Assay [2] deals with BT-549 breast.
In assay [3] the test system is MDA-MB-435 melanoma.
Assay [4] relates to SW-620 colon.
The test system of assay [5] is MCF7 breast.
The test system of assay [6] is HCT-116 colon.
The test system of assay [7] is HCC-2998 colon.
Assay [8] relates to KM12 colon.

For `COc1ccc(-c2cc(-c3cccnc3)nc3sc4c(=O)[nH]c(-c5ccc(Cl)cc5)nc4c23)cc1OC`, the growth in assay [1] was 66.8%; in assay [2] it was 91.1%; in assay [3] it was 99.8%; in assay [4], 92.2%; in assay [5], 73.5%; in assay [6], 80.7%. Moreover, the growth in assay [7] is 105%.

In the case of `CCOC(=O)c1c(NC(=O)c2ccc(Cl)cc2)sc2c(CN(C)C)c(O)ccc12`, the growth is 71.4% in assay [1]; 100% in assay [2]; 76.7% in assay [3]; 28.1% in assay [4]; 66.6% in assay [5]; 70.7% in assay [6]. In addition, the values for the growth in assay [7] and in assay [8] were -71.7% (active) and 87.9%, respectively.

In the case of `CCSC(SCC)c1ccc(Cl)cc1`, the growth is 101% in assay [1]; 112% in assay [2]; 97.4% in assay [3]; 99.3% in assay [4]; 104% in assay [5]; 108% in assay [6]. The growth in assay [7] is 92.3%; in assay [8], 114%.

For `COc1ccc(C/C(C)=C(/c2ccc(OCCN(C)C)cc2)c2ccc(OC(=O)NCc3ccccc3)cc2)cc1`, the growth is 51.7% in assay [1]; 82.5% in assay [2]; 74.4% in assay [3]; 61.5% in assay [4]; 21.2% in assay [5]; 52.1% in assay [6]. Also, the growth in assay [7] was 66.6%.

On to `CC(=O)c1c(C)nc2ccccc2c1/C=C/c1ccc(F)cc1`, for which the growth in assay [1] is 53.8%; in assay [2], 87.1%; in assay [3] it was 103%; in assay [4], 97.1%; in assay [5] it was 77.3%; in assay [6] it was 74.6%. In addition, the growth in assay [7] was 99%.

For `COc1ccc(-c2nc3cc(C(=O)NCc4ccccc4)ccc3n2C2CCCCC2)cc1`, the growth is 68.2% in assay [1]; 80.9% in assay [2]; 81.7% in assay [3]; 94.9% in assay [4]; 76.6% in assay [5]; 82.9% in assay [6]. Further, the values for the growth in assay [7] and in assay [8] were 79.3% and 57.4%, respectively.

With `C=C(CBr)[C@@H]1CC[C@]2(C(=O)O)CC[C@]3(C)[C@H](CC[C@@H]4[C@@]5(C)CCC(=O)C(C)(C)[C@@H]5CC[C@]43C)[C@@H]12`, the growth in assay [1] is 67.9%; in assay [2] it was 84%; in assay [3], 95.6%; in assay [4], 85.5%; in assay [5] it was 78.2%; in assay [6], 72.6%. The growth in assay [7] is 95.7%; in assay [8], 68.6%.

As for `O=C1Nc2ccccc2/C1=C/c1nc2ccccc2c(=O)[nH]1`, the growth was 71.5% in assay [1]; 95% in assay [2]; 104% in assay [3]; 102% in assay [4]; 60.2% in assay [5]; 76.7% in assay [6]. The growth in assay [7] is 102%; in assay [8], 96.4%.

In the case of `O=c1c2cnn(-c3ccccc3)c2n2c(CN3CCOCC3)nnc2n1-c1ccccc1`, the growth in assay [1] is 81.9%; in assay [2], 75.2%; in assay [3], 112%; in assay [4] it was 110%; in assay [5], 99.3%; in assay [6], 78.8%. Moreover, the growth in assay [7] is 104%; in assay [8], 101%.

With `CCNCCNc1cc(C2CCCCC2)c(C#N)c2nc3ccccc3n12`, the growth in assay [1] is -19.4% (active); in assay [2] it was -19.7% (active); in assay [3] it was -38.6% (active); in assay [4], 7.58% (active); in assay [5] it was 14.7%; in assay [6], -4.22% (active). For the same compound, the results for the growth in assay [7] and in assay [8] were 13.6% and 38.8%, respectively.

As for `O=[N+]([O-])c1ccc(O)cc1Br`, the growth in assay [1] is 96.8%; in assay [2], 91.2%; in assay [3], 100%; in assay [4], 104%; in assay [5], 92.9%; in assay [6], 95.4%. In addition, the growth in assay [7] is 103%; in assay [8] it was 101%.

`CNC(=O)c1ccccc1Oc1nc(Nc2cc(OC)c(OC)c(OC)c2)ncc1Br`: the growth in assay [1] is 62.2%; in assay [2] it was 62.7%; in assay [3], 74.5%; in assay [4], 46.7%; in assay [5] it was 44.5%; in assay [6], 46.5%. The figures for the growth in assay [7] and in assay [8] were 51.6% and 11%, respectively.

Consider `CN1CCN(C(=O)c2ccc(NC(=O)c3cc4c(nn3)NCCN4Cc3cc(Cl)ccc3Cl)cc2)CC1`, for which the growth in assay [1] is 97.3%; in assay [2], 60.1%; in assay [3], 61.4%; in assay [4] it was 50.6%; in assay [5] it was 46%; in assay [6], 32%. The growth in assay [7] is 99.8%; in assay [8], 21.7%.

For the compound `O=C(Nc1cccc2ccccc12)NC1CC1`, the growth is 91.5% in assay [1]; 91.1% in assay [2]; 113% in assay [3]; 105% in assay [4]; 87% in assay [5]; 103% in assay [6]. Moreover, the figures for the growth in assay [7] and in assay [8] were 111% and 115%, respectively.

Regarding `NS(=O)(=O)c1ccc(N=Nc2c(O)n(Cc3ccccc3)c3ccc(Cl)cc23)cc1`, the growth in assay [1] is 79.4%; in assay [2], 81.2%; in assay [3], 79.4%; in assay [4], 79.9%; in assay [5], 75.3%; in assay [6], 69.3%. Also, the values for the growth in assay [7] and in assay [8] were 101% and 88.5%, respectively.

On to `COC1=CC(c2ccc[nH]2)=N/C1=C\c1[nH]c(C)c(C)c1CCC(=O)OCc1ccccc1`, for which the growth in assay [1] is 2.57% (active); in assay [2], -28.7% (active); in assay [3], -39% (active); in assay [4], -14.8% (active); in assay [5], 3.15% (active); in assay [6], -76% (active). Further, the growth in assay [7] is 6.09% (active); in assay [8], -20.9% (active).

For the compound `CC(C)COc1nc2c(c(=O)n(C)c(=O)n2C)n1C`, the growth in assay [1] is 88.6%; in assay [2] it was 103%; in assay [3], 104%; in assay [4], 102%; in assay [5], 86.4%; in assay [6], 107%. Further, the values for the growth in assay [7] and in assay [8] were 102% and 99.5%, respectively.

On to `COc1ccc2cc1Oc1ccc(cc1)C[C@H]1c3c(cc4c(c3Oc3cc5c(cc3OC)CCN(C)[C@@H]5C2)OCO4)CCN1C`, for which the growth is 115% in assay [1]; 52% in assay [2]; 19% in assay [3]; 55.3% in assay [4]; 34.6% in assay [5]; 19.2% in assay [6]. In addition, the growth was 59.9% in assay [7] and 55.2% in assay [8].

On to `O=C1C(=O)N(Cc2ccc(-c3ccccc3)cc2)c2ccc(OC(F)(F)F)cc21`, for which the growth in assay [1] was 49.7%; in assay [2], 0.708% (active); in assay [3] it was 38%; in assay [4], 23.5%; in assay [5], 11.6%; in assay [6], 9.92% (active). In addition, the growth in assay [7] was 36.6%; in assay [8] it was 12.5%.

In the case of `CCOC(=O)Cc1cnc(N/N=C(\C)c2cc3ccccc3o2)s1`, the growth in assay [1] was 70.5%; in assay [2] it was 109%; in assay [3], 108%; in assay [4], 96.9%; in assay [5], 81.3%; in assay [6], 96.4%. Also, the growth in assay [7] is 105%; in assay [8], 96.3%.

As to `CC(C)(C)[Si](C)(C)OC1[C@@H](CNC(=O)NC(=O)NC(N)=O)O[C@@H](n2cnc3c(NC(=O)Nc4ccccc4)ncnc32)[C@H]1O[Si](C)(C)C(C)(C)C` (stereo not given in full), the growth in assay [1] was 82.8%; in assay [2], 95.4%; in assay [3] it was 68.9%; in assay [4], 55.9%; in assay [5], 57.9%; in assay [6], 20.5%. The growth in assay [7] was 85.8%; in assay [8] it was 61.5%.

As to `Nc1ncnc2c1C(c1ccc(Br)cc1)c1sc3c(F)cccc3c1O2` (stereo not given), the growth was 74.9% in assay [1]; 100% in assay [2]; 107% in assay [3]; 94.5% in assay [4]; 55.9% in assay [5]; 95% in assay [6]. In addition, the results for the growth in assay [7] and in assay [8] were 120% and 91.8%, respectively.

Regarding `O=C(c1ccccc1)c1ccc(C2CCCCC2)cc1`, the growth was 85.7% in assay [1]; 115% in assay [2]; 99.8% in assay [3]; 93.4% in assay [4]; 95.7% in assay [5]; 83.8% in assay [6]. Further, the growth in assay [7] was 107%; in assay [8], 103%.

With `N#CC1=C(c2ccccc2)Nc2c(c(-c3ccc(Cl)cc3)nn2-c2ccccc2)C12C(=O)Nc1ccc(Cl)cc12` (stereo not given), the growth was 55.8% in assay [1]; 76.2% in assay [2]; 45.3% in assay [3]; 85.9% in assay [4]; 54.9% in assay [5]; 65.5% in assay [6]. Moreover, the growth in assay [7] is 90.6%; in assay [8], 83%.

Regarding `C=C1CC[C@@H]2[C@](C)(COC(C)=O)[C@H](OC(C)=O)CC[C@@]2(C)[C@@H]1CC(Nc1ccc(S(=O)(=O)Nc2ncccn2)cc1)C1=CCOC1=O` (stereo not given in full), the growth is 42.3% in assay [1]; -32% (active) in assay [2]; -14.8% (active) in assay [3]; -70% (active) in assay [4]; -19.6% (active) in assay [5]; -55% (active) in assay [6]. Further, the growth is 32% in assay [7] and -13.2% (active) in assay [8].

For `Oc1ccc(Cl)cc1/C=N\NC(=S)N/N=C/c1cc(Cl)ccc1O`, the growth in assay [1] was 49.9%; in assay [2], 52.7%; in assay [3], 33.9%; in assay [4], 50.3%; in assay [5], 28.3%; in assay [6] it was 16%. The growth in assay [7] was 41.3%; in assay [8] it was 28.6%.

`CCN1C(=S)N(c2ccccc2)C2C1NN=c1s/c(=C3\C(=O)N(C(C)C)c4ccccc43)c(=O)n12` (stereo not given): the growth in assay [1] was 62.8%; in assay [2], 96.6%; in assay [3] it was 93.3%; in assay [4] it was 75.6%; in assay [5], 64.7%; in assay [6], 41.7%. For the same compound, the growth in assay [7] was 109%; in assay [8] it was 81.7%.

Regarding `COc1ccc(-c2cc(-c3ccc(Cl)cc3)c(C#N)c(=O)n2Cc2ccc(C(=O)Nc3ccccc3N)cc2)cc1`, the growth in assay [1] was 72.7%; in assay [2], 56.5%; in assay [3] it was 44.9%; in assay [4], 78.9%; in assay [5], 40.1%; in assay [6], 69.2%. Further, the growth in assay [7] was 107%; in assay [8], 57.3%.

Consider `COC(=O)[C@]12CCC(C)(C)C[C@H]1[C@H]1/C(=N/OCCc3nn[nH]n3)C[C@@H]3[C@@]4(C)CC[C@H](OC(C)=O)C(C)(C)[C@@H]4CC[C@@]3(C)[C@]1(C)CC2`, for which the growth in assay [1] was 26%; in assay [2], 34.9%; in assay [3], 31.4%; in assay [4] it was 41.9%; in assay [5], 20.9%; in assay [6], 24.7%. The figures for the growth in assay [7] and in assay [8] were 54.7% and 36.5%, respectively.

Turning to `CCCc1c(OC(=O)c2ccccc2)nc2[nH]c(=O)sc2c1C`, the growth was 89.7% in assay [1]; 95.1% in assay [2]; 103% in assay [3]; 95.3% in assay [4]; 92.9% in assay [5]; 98% in assay [6]. Moreover, the growth in assay [7] was 93.5%; in assay [8], 101%.

On to `Cc1csc(Nc2nc(-c3ccccn3)nc(C(Cl)(Cl)Cl)n2)n1`, for which the growth was 78.8% in assay [1]; 110% in assay [2]; 82.3% in assay [3]; 86.3% in assay [4]; 84.2% in assay [5]; 75% in assay [6]. The growth in assay [7] is 107%; in assay [8], 82.8%.
